Experimental data taken from the supplement of paper PMC10127200.
Where a name gives a salt, the structure may show the parent alone.

How the values were obtained:
Experiment in all cases: Euclidean distance of Cell Painting phenotypic profile (signed KS, 77 features) to DMSO centroid (dimensionless distance); 5 or 10 uM (library dependent); higher = stronger phenotypic change vs DMSO (phenoactivity)
Conditions in all cases: 48 h
786-O = tested on: 786-O
In short: (§1)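 Five cancer lines and a healthy fibroblast line received library compounds at 10 or 5 uM (library-dependent, 0.1% DMSO final) for 48 h. Stained cells were imaged confocally at 20X (9 fields/well). Harmony extracted 77 features, each scored as a signed Kolmogorov-Smirnov statistic against same-plate vehicle wells. Profiles were plate-position corrected, correlation-weighted and replicate-averaged at the top dose. Phenoactivity is the Euclidean distance from each profile to the median vehicle profile.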

A549 = tested on: A549
In short: as §1

DU145 = tested on: DU145
In short: as §1

FB = tested on: FB
In short: as §1

HEPG2 = tested on: HEPG2
In short: as §1

OVCAR4 = tested on: OVCAR4
In short: as §1

SMILES	Euclidean distance (786-O)	Euclidean distance (A549)	Euclidean distance (DU145)	Euclidean distance (FB)	Euclidean distance (HEPG2)	Euclidean distance (OVCAR4)
O=C(O)/C=C/c1ccc(O)cc1 [p-Coumaric Acid]	1.47	0.995	0.894	0.846	1.05	0.854
O=C(O[C@@H]1C[C@@H]2C[C@H]3C[C@H](C1)N2CC3=O)c1c[nH]c2ccccc12 [Dolasetron Mesylate]	1.12	0.793	0.963	1.17	0.558	1.22
CC(N/C(=N\C#N)Nc1ccncc1)C(C)(C)C (stereo unspecified) [Pinacidil]	1.01	0.907	2.42	1.15	0.55	1.54
O=C(O)/C=C/c1cnc[nH]1 [Urocanic acid]	1.13	0.682	0.798	0.718	0.554	1.26
CC(=O)OC(C)OC(=O)C(C)c1ccc(-c2ccccc2)c(F)c1 (stereo unspecified) [Flurbiprofen Axetil]	1.28	0.882	0.893	1.57	1.39	1.44
O=C(OCc1ccccc1)c1ccccc1 [Benzyl benzoate]	0.857	1.28	0.936	0.794	0.831	1.33
O=C(CCCCCN1C(=O)c2cccc3cccc(c23)C1=O)NO [Scriptaid]	3.19	3.02	2.28	3.75	2.92	3.33
Cc1ncc(C[n+]2csc(CCO)c2C)c(N)n1 [Thiamine HCl (Vitamin B1)]	1.43	0.642	0.753	0.562	1.12	1.21
O=C(O)[C@@H]1CCCN1 [L-Proline]	1.26	0.98	1.37	1	0.823	0.766
CC[C@H](C)[C@H](NC(=O)[C@H](Cc1ccc(O)cc1)NC(=O)[C@@H](NC(=O)[C@H](CCCN=C(N)N)NC(=O)[C@@H](N)CC(=O)O)C(C)C)C(=O)N[C@@H](Cc1cnc[nH]1)C(=O)N1CCC[C@H]1C(=O)N[C@@H](Cc1ccccc1)C(=O)O [Angiotensin II human Acetate]	1.66	0.986	0.817	1.24	0.532	0.985
COc1cccc(C=NCCN=Cc2cccc(OC)c2[O-])c1[O-].[Cl-].[Mn+3]	1.28	0.596	0.577	0.887	2.11	1.14
C[n+]1c2ccccc2nc2ccccc21 [Phenazine methosulfate]	5.13	2.82	4.95	4.99	3.66	2.78
CN[C@H](CC(C)C)C(=O)N[C@H]1C(=O)N[C@@H](CC(N)=O)C(=O)N[C@H]2C(=O)N[C@H]3C(=O)N[C@H](C(=O)N[C@H](C(=O)O)c4cc(O)cc(O)c4-c4cc3ccc4O)[C@H](O)c3ccc(c(Cl)c3)Oc3cc2cc(c3O[C@@H]2O[C@H](CO)[C@@H](O)[C@H](O)[C@H]2O[C@H]2C[C@](C)(N)[C@H](O)[C@H](C)O2)Oc2ccc(cc2Cl)[C@H]1O [Vancomycin HCl]	0.545	0.761	0.862	0.465	0.611	0.795
CN(C/C=C/C#CC(C)(C)C)Cc1cccc2ccccc12 [Terbinafine]	1.56	0.66	0.898	0.587	1.36	1.18
Cc1cc(C(C)Nc2ccccc2)c2nc(N3CCOCC3)cc(=O)n2c1 (stereo unspecified)	1.4	1.16	1.61	1.62	1.29	2.37
CCn1nc(C(=O)O)c(=O)c2cc3c(cc21)OCO3 [Cinoxacin]	1.03	1.18	0.942	1.56	0.617	1
CCS(=O)(=O)N1CC(CC#N)(n2cc(-c3ncnc4[nH]ccc34)cn2)C1 [Baricitinib phosphate]	1.75	0.985	1.99	1.55	0.776	0.981
CCc1c(O)cc(O)c(C(=O)c2ccc(OCCN3CCOCC3)c(OC)c2)c1CC(=O)N(CCOC)CCOC	2.14	3.28	2.34	3.63	2.39	3.18
C=CC(=O)Nc1cccc(Sc2nc(Nc3ccc(N4CCN(C)CC4)cc3)ncc2Cl)c1	2.96	3.04	2.04	3.82	3.02	2.64
Cc1cnc(CNC(=O)c2c(=O)c3ccc(N4CCCN(C)CC4)nc3n3c2sc2ccccc23)cn1	2.93	3.26	2.7	3.86	2.18	3.31
CN(C)C(=O)Nc1cccc(-c2ccc(N(C)C)cc2)c1 [Atglistatin]	1.31	1.47	1.1	0.894	0.548	1.33
CC(=O)OCC(CCn1cnc2cnc(N)nc21)COC(C)=O [Famciclovir]	1	0.742	0.892	0.846	0.598	1.57
O=C1NC(=O)C(=Cc2ccc(-c3ccc(F)cc3)o2)S1 (stereo in doubt)	1.04	0.938	1.43	1.29	0.808	1.33

SMILES	Euclidean distance (786-O)	Euclidean distance (A549)	Euclidean distance (DU145)	Euclidean distance (FB)	Euclidean distance (HEPG2)	Euclidean distance (OVCAR4)
C=CC(=O)Nc1cccc(Oc2nc(Nc3ccc(N4CCN(C)CC4)c(F)c3)nc3[nH]ccc23)c1 [Avitinib (AC0010)]	4.87	4.16	3.49	3.92	3.45	3.76
CCN1CCN(c2ccc(Nc3cc(N(C)C(=O)Nc4c(Cl)c(OC)cc(OC)c4Cl)ncn3)cc2)CC1 [BGJ398 (NVP-BGJ398|Infigratinib)]	3.87	4	2.87	3.62	2.39	4.1
CC(/C=C/C(=O)NO)=C\[C@@H](C)C(=O)c1ccc(N(C)C)cc1 [Trichostatin A]	3.62	4.26	3.19	4.05	3.58	3.53
O=C1CCCC(=O)C1C(=O)c1ccc(C(F)(F)F)cc1[N+](=O)[O-] [Nitisinone]	1.12	0.58	1.2	1	0.455	1.09
CC[C@@H]1C(=O)OC[C@@H]1Cc1cncn1C [Pilocarpine HCl]	1.14	0.624	0.725	0.78	0.698	1.49
C[C@@H](O)[C@H]1C(=O)N2C(C(=O)O)=C(S[C@@H]3CN[C@H](CNS(N)(=O)=O)C3)[C@H](C)[C@H]12 [Doripenem]	0.636	0.801	0.812	1.15	0.434	1.45
CCC[C@@H]1C[C@@H](C(=O)N[C@@H]([C@H]2O[C@H](SC)[C@H](O)[C@@H](O)[C@H]2O)[C@@H](C)O)N(C)C1 [Lincomycin Hydrochloride Monohydrate]	0.425	0.311	0.923	0.981	0.275	1.41
COC(=O)N[C@H](C(=O)N1CCC[C@H]1c1nc(-c2ccc3c(c2)O[C@@H](c2ccccc2)n2c-3cc3cc(-c4c[nH]c([C@@H]5CCCN5C(=O)[C@@H](NC(=O)OC)C(C)C)n4)ccc32)c[nH]1)C(C)C [Elbasvir]	2.17	1.94	1.26	1.97	1.04	1.58
Cc1c(NC(=O)OC[C@@H]2COCCN2)cn2ncnc(Nc3ccc4c(cnn4Cc4cccc(F)c4)c3)c12	2.06	1.47	1.13	1.52	1.28	0.963
Cc1cccc(C)c1N(CC(=O)Nc1ccc(-c2ncon2)cc1)C(=O)C1CCS(=O)(=O)CC1 [Amenamevir]	1.07	0.772	0.783	1.3	0.5	1.2
C[N+]1(C)[C@@H]2C[C@@H](OC(=O)C(O)(c3cccs3)c3cccs3)C[C@H]1[C@@H]1O[C@@H]12 [Tiotropium Bromide hydrate]	1.26	0.676	0.73	1.02	0.978	0.837
COc1ccc(CCC(=O)Nc2nc3ccc(Cl)cc3s2)cc1OC	1.29	1.76	1.19	0.998	1.39	1.52
Nc1ccc(C(=O)O)c(O)c1 [4-Aminosalicylic acid]	0.634	0.798	2.33	0.835	0.517	0.799
O=C(O)P(=O)(O)O [Foscarnet Sodium]	1.83	0.762	1.18	0.986	0.776	1.11
CN1C(C(=O)Nc2ccccn2)=C(O)c2sc(Cl)cc2S1(=O)=O [Lornoxicam]	0.853	0.623	0.95	0.965	1	0.799
CCOc1cc(N)c(Cl)cc1C(=O)NCC1CN(Cc2ccc(F)cc2)CCO1 (stereo unspecified) [Mosapride]	1.2	0.542	0.858	1.33	0.651	1.09
CC(C)CCCCC(=O)N[C@@H](CCN)C(=O)N[C@H](C(=O)N[C@@H](CCN)C(=O)N[C@H]1CCNC(=O)[C@H]([C@@H](C)O)NC(=O)[C@H](CCN)NC(=O)[C@H](CCN)NC(=O)[C@H](CC(C)C)NC(=O)[C@@H](Cc2ccccc2)NC(=O)[C@H](CCN)NC1=O)[C@@H](C)O [Polymyxin B sulphate]	1.64	0.815	1.39	1.53	0.717	0.928
C=C1CC[C@H](O)C/C1=C/C=C1\CCC[C@]2(C)[C@@H]([C@H](C)/C=C/[C@H](C)C(C)C)CC[C@@H]12 [Vitamin D2]	2.59	0.759	5.76	1.38	2.02	2.05
O=C1Cc2cc(CCN3CCN(c4nsc5ccccc45)CC3)c(Cl)cc2N1 [Ziprasidone HCl]	1.99	1.47	1.15	1.3	0.985	1.64
CC(C)N(CCCNC(=O)Nc1ccc(C(C)(C)C)cc1)C[C@H]1O[C@@H](n2cc(Br)c3c(N)ncnc32)[C@H](O)[C@@H]1O	0.633	1.32	1.19	1.58	1.15	0.804
COc1ccccc1N1CCN(CCN(C(=O)C2CCCCC2)c2ccccn2)CC1	0.724	1.67	1.84	3.28	2.11	4.14
OCCn1cc(-c2cnc3nnn(Cc4ccc5ncccc5c4)c3n2)cn1	0.916	0.988	0.98	0.792	1.2	1.08
O=C(O)CCc1ccc(NCc2cccc(Oc3ccccc3)c2)cc1	1.31	1.43	1.69	1.47	1.25	1.53
